Measurements from PubChem BioAssay AID1159580 (chemical genetic matrix, 2015).
About 2,000 (36%) of roughly 5,500 compounds were called active. Another 18% or so got no clear call; they are omitted. Rule as the data show it: active = normalized growth mostly below about 0.91 (no sharp cut-off); inconclusive = no clear call, values can overlap the other calls; inactive = mostly above about 0.92. This is one part of the list.

Experiment: chemical genetic growth profiling, strain panel (AID 1159580);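 also: tested at 20 µM; growth read once vehicle control cultures reached saturation at 30 °C; 1 = growth at the plate median or of vehicle wells; lower values mean less growth of the strain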
Details: growth OD

Measured: normalized growth

O=C1C[C@@H](c2ccc(O)cc2)Oc2cc(O)cc(O)c21
inactive: S. cerevisiae deletion strains, locus YJR075W, strain HOC1, stronger effect = lower value 1.02 | S. cerevisiae deletion strains, locus YKL009W, strain mrt4, stronger effect = lower value 1 | S. cerevisiae deletion strains, locus YKL068W, stronger effect = lower value 0.998 | S. cerevisiae deletion strains, locus YKL085W, strain MDH1 (second series), stronger effect = lower value 1 | S. cerevisiae deletion strains, locus YKL085W, strain MDH1, stronger effect = lower value 1 | S. cerevisiae deletion strains, locus YKL160W, strain elf1, stronger effect = lower value 0.985 | S. cerevisiae deletion strains, locus YKL190W, strain CNB1, stronger effect = lower value 1.01 | S. cerevisiae deletion strains, locus YKR001C, strain vps1, stronger effect = lower value 0.999 | S. cerevisiae deletion strains, locus YKR026C, strain gcn3, stronger effect = lower value 0.962 | S. cerevisiae deletion strains, locus YKR091W, strain srl3, stronger effect = lower value 0.973 | S. cerevisiae deletion strains, locus YLL001W, strain dnm1, stronger effect = lower value 0.944 | S. cerevisiae deletion strains, locus YLL026W, stronger effect = lower value 0.967 | S. cerevisiae deletion strains, locus YLL041C, strain sdh2, stronger effect = lower value 0.977 | S. cerevisiae deletion strains, locus YLR027C, strain aat2, stronger effect = lower value 0.982 | S. cerevisiae deletion strains, locus YLR039C, strain RIC1, stronger effect = lower value 1 | S. cerevisiae deletion strains, locus YLR058C, strain SHM2, stronger effect = lower value 1.01 | S. cerevisiae deletion strains, locus YLR102C, strain apc9, stronger effect = lower value 1.02 | S. cerevisiae deletion strains, locus YLR113W, strain HOG1, stronger effect = lower value 0.967 | S. cerevisiae deletion strains, locus YLR221C, strain rsa3, stronger effect = lower value 0.975 | S. cerevisiae deletion strains, locus YLR258W, strain gsy2, stronger effect = lower value 0.968 | S. cerevisiae deletion strains, locus YLR262C, strain YPT6 (second series), stronger effect = lower value 0.962 | S. cerevisiae deletion strains, locus YLR262C, strain YPT6, stronger effect = lower value 0.992 | S. cerevisiae deletion strains, locus YLR268W, strain sec22, stronger effect = lower value 1.01 | S. cerevisiae deletion strains, locus YLR320W, strain mms22, stronger effect = lower value 0.959 | S. cerevisiae deletion strains, locus YLR330W, strain CHS5, stronger effect = lower value 1.02 | S. cerevisiae deletion strains, locus YLR342W, strain FKS1 (second series), stronger effect = lower value 0.989 | S. cerevisiae deletion strains, locus YLR342W, strain FKS1, stronger effect = lower value 0.963 | S. cerevisiae deletion strains, locus YLR357W, strain rsc2, stronger effect = lower value 0.935 | S. cerevisiae deletion strains, locus YLR370C, strain arc18, stronger effect = lower value 0.957 | S. cerevisiae deletion strains, locus YLR371W, strain rom2, stronger effect = lower value 1.03 | S. cerevisiae deletion strains, locus YLR384C, strain iki3, stronger effect = lower value 0.959 | S. cerevisiae deletion strains, locus YLR418C, strain cdc73, stronger effect = lower value 1.03 | S. cerevisiae deletion strains, locus YML016C, strain PPZ1, stronger effect = lower value 1.01 | S. cerevisiae deletion strains, locus YML032C, strain rad52, stronger effect = lower value 1.01 | S. cerevisiae deletion strains, locus YML120C, strain ndi1, stronger effect = lower value 0.957 | S. cerevisiae deletion strains, locus YML124C, strain tub3, stronger effect = lower value 1.02 | S. cerevisiae deletion strains, locus YMR058W, strain fet3, stronger effect = lower value 0.955 | S. cerevisiae deletion strains, locus YMR078C, strain ctf18, stronger effect = lower value 1.02 | S. cerevisiae deletion strains, locus YMR125W, strain sto1, stronger effect = lower value 0.938 | S. cerevisiae deletion strains, locus YMR129W, stronger effect = lower value 0.966 | S. cerevisiae deletion strains, locus YMR205C, strain PFK2, stronger effect = lower value 0.942 | S. cerevisiae deletion strains, locus YMR223W, strain ubp8, stronger effect = lower value 1.01 | S. cerevisiae deletion strains, locus YMR231W, strain pep5, stronger effect = lower value 0.976 | S. cerevisiae deletion strains, locus YMR263W, strain SAP30, stronger effect = lower value 1.01 | S. cerevisiae deletion strains, locus YMR307W, strain GAS1, stronger effect = lower value 0.994 | S. cerevisiae deletion strains, locus YNL067W, strain RPL9B, stronger effect = lower value 1.01 | S. cerevisiae deletion strains, locus YNL071W, strain lat1, stronger effect = lower value 0.967 | S. cerevisiae deletion strains, locus YNL128W, strain TEP1, stronger effect = lower value 1.02 | S. cerevisiae deletion strains, locus YNL153C, strain GIM3, stronger effect = lower value 1.01 | S. cerevisiae deletion strains, locus YNL183C, strain NPR1, stronger effect = lower value 0.936 | S. cerevisiae deletion strains, locus YNL209W, strain ssb2, stronger effect = lower value 0.966 | S. cerevisiae deletion strains, locus YNL233W, strain BNI4, stronger effect = lower value 0.999 | S. cerevisiae deletion strains, locus YNL248C, strain rpa49, stronger effect = lower value 0.969 | S. cerevisiae deletion strains, locus YNL250W, strain rad50, stronger effect = lower value 1.01 | S. cerevisiae deletion strains, locus YNL271C, strain bni1, stronger effect = lower value 1.01 | S. cerevisiae deletion strains, locus YNL298W, strain CLA4, stronger effect = lower value 1.03 | S. cerevisiae deletion strains, locus YNL307C, strain MCK1, stronger effect = lower value 1.01 | S. cerevisiae deletion strains, locus YNL322C, strain KRE1 (second series), stronger effect = lower value 0.982 | S. cerevisiae deletion strains, locus YNL322C, strain KRE1, stronger effect = lower value 1.01 | S. cerevisiae deletion strains, locus YNR049C, strain mso1, stronger effect = lower value 0.959 | S. cerevisiae deletion strains, locus YNR052C, strain pop2, stronger effect = lower value 1.01 | S. cerevisiae deletion strains, locus YOL006C, strain TOP1, stronger effect = lower value 0.997 | S. cerevisiae deletion strains, locus YOL012C, strain htz1 0.851 | S. cerevisiae deletion strains, locus YOL147C, strain pex11, stronger effect = lower value 1.02 | S. cerevisiae deletion strains, locus YOR001W, strain rrp6, stronger effect = lower value 0.983 | S. cerevisiae deletion strains, locus YOR061W, strain CKA2, stronger effect = lower value 1.02 | S. cerevisiae deletion strains, locus YOR069W, strain VPS5, stronger effect = lower value 1.01 | S. cerevisiae deletion strains, locus YOR070C, strain gyp1, stronger effect = lower value 0.964 | S. cerevisiae deletion strains, locus YOR080W, strain dia2, stronger effect = lower value 0.976 | S. cerevisiae deletion strains, locus YOR083W, strain WHI5, stronger effect = lower value 0.996 | S. cerevisiae deletion strains, locus YOR106W, strain vam3, stronger effect = lower value 0.963 | S. cerevisiae deletion strains, locus YOR136W, strain idh2, stronger effect = lower value 1.02 | S. cerevisiae deletion strains, locus YOR144C, strain elg1, stronger effect = lower value 1.01 | S. cerevisiae deletion strains, locus YOR184W, strain ser1, stronger effect = lower value 1 | S. cerevisiae deletion strains, locus YOR231W, strain MKK1, stronger effect = lower value 0.95 | S. cerevisiae deletion strains, locus YOR265W, strain rbl2, stronger effect = lower value 0.969 | S. cerevisiae deletion strains, locus YOR270C, strain vph1, stronger effect = lower value 0.902 | S. cerevisiae deletion strains, locus YOR290C, strain snf2, stronger effect = lower value 0.923 | S. cerevisiae deletion strains, locus YOR316C, strain cot1, stronger effect = lower value 1.01 | S. cerevisiae deletion strains, locus YPL051W, strain arl3, stronger effect = lower value 0.984 | S. cerevisiae deletion strains, locus YPL055C, strain LGE1, stronger effect = lower value 1.02 | S. cerevisiae deletion strains, locus YPL078C, strain atp4, stronger effect = lower value 0.971 | S. cerevisiae deletion strains, locus YPL106C, strain sse1, stronger effect = lower value 0.957 | S. cerevisiae deletion strains, locus YPL240C, strain hsp82, stronger effect = lower value 0.978 | S. cerevisiae deletion strains, locus YPL241C, strain CIN2, stronger effect = lower value 1 | S. cerevisiae deletion strains, locus YPL256C, strain CLN2, stronger effect = lower value 0.921 | S. cerevisiae deletion strains, locus YPR119W, strain clb2, stronger effect = lower value 1.01 | S. cerevisiae deletion strains, locus YPR141C, strain kar3, stronger effect = lower value 1.01 | S. cerevisiae deletion strains, locus YPR163C, strain tif3, stronger effect = lower value 1 | S. cerevisiae deletion strains, locus YPR167C, strain met16, stronger effect = lower value 1.01 | S. cerevisiae deletion strains, strain wtn01, stronger effect = lower value 1.02 | S. cerevisiae strains, strain wild type, stronger effect = lower value 1.01
